{
  "source": "PubChem BioAssay AID588342",
  "about": "(National Center for Advancing Translational Sciences (NCATS), 2011)",
  "note": "In all, about 360,000 compounds went through this assay and about 25,000 (6.9%) were called active. Roughly 9% stayed inconclusive and do not appear here. The entries come from a sample that favours actives as a whole. A number with no mark means an inactive call. The call rests on the fitted dose curve; in most records, active means well fitted inhibition curve with a large enough effect; inconclusive means small, poorly fitted or top-dose-only effect; inactive means flat fitted curve, though single readings scatter.",
  "data": [
    {"biological_target": "Luciferin 4-monooxygenase (Photinus pyralis) (UniProt P08659)", "sequence (P08659 whole entry, looked up)": "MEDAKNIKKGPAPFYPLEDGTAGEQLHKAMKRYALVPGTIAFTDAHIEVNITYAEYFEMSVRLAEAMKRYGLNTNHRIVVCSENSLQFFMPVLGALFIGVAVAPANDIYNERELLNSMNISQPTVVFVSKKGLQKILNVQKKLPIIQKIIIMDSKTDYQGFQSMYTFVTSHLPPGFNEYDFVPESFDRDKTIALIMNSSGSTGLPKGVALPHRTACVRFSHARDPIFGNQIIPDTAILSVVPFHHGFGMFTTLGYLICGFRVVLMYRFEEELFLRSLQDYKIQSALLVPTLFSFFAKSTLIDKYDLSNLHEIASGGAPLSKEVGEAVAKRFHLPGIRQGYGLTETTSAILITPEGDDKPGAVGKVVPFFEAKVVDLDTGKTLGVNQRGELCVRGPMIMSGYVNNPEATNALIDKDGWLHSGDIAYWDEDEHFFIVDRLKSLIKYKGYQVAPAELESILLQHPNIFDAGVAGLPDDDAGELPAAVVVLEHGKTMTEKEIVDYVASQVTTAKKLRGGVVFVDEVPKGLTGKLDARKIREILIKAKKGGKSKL", "experiment": "qHTS profiling assay for firefly luciferase inhibitor/activator using purifed enzyme and Km concentrations of substrates (counterscreen for miR-21 project); further: nearly all actives have a fitted effect of over 55% in size;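 on activity change, negative = inhibition: plate controls were vehicle for no effect and reference inhibitor for full effect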", "conditions": "purified FLuc, luminescence inhibition; series mostly up to 57.5 µM; activity change, negative = inhibition: at the top concentration", "excerpt": "MLPCN Grant: 1 R21 NS059478-01 (miR-21 grant) Assay Provider: NCGC NCGC Assay Overview: Firefly (Photinus pyralis) luciferase is one of the most commonly used transcriptional reporters for a number of reasons. It is considered one of the more dynamically responsive reporters -that is, responsive to changes in reporter transcription - as it requires no post-translational modifications and is enzymatically active directly after protein synthesis (Wood, 1998). Additionally, the half-life of the luciferase protein is short relative to other reporter-gene products (Wood, 1995). Whereas reporters with long half-lives potentially allow for increased signal due to accumulation of reporter-gene product, once accumulated in the cell, dynamic changes in reporter-gene expression may be difficult to detect(Fan and Wood, 2007; Almond et al., 2004). It has been shown that wild-type P. pyralis luciferase has a half-life of approximately […] hours in mammalian cells (Thompson et al., 1991). Firefly luciferase reporter-gene assays are also generally considered one of the most sensitive assay types (Wood, 1995; Wood, 1998). Although light produced in a bioluminescence reaction is of lower intensity than that produced during fluorescence emission, this is offset by little to no background light inherent to luminescent assays. Thus the luciferase reporter can be expressed at much lower levels than fluorescent proteins while still providing robust signal. # However, it was initially observed, in 1991, by Thompson et al., that compounds that resemble the substrates of firefly luciferase (FLuc) can act as competitive inhibitors of the enzyme, and that these compounds, upon interaction with luciferase in the cell, can actually stabilize the protein and increase its half-life. Accumulated intracellular FLuc protein can be measured as an increase in luminescence signal, upon addition of detection reagents (which contain high concentrations of FLuc substrates) commonly used in high-throughput screening. In cell-based reporter gene assays that use FLuc as the reporter gene to quantitate the potential influence of a given compound against the target biology, this apparent increase in luminescence can mistakenly be interpreted as identification of a compound that is active against the target of interest. This is the case for the miR-21 FLuc reporter gene assay used to identify inhibitors of the miR-21 pathway (PubChem AID 2289) - compounds of interest will inhibit miR-21 biogenesis/expression or activity, and are identified by causing an increase in luminescence, due to increased FLuc translation. However, FLuc inhibitory compounds that stabilize the FLuc protein will give an identical read-out, making it difficult to distinguish compounds that are active against the target from those active against FLuc. Previous profiling work to determine the prevalence of compounds that affect FLuc enzymatic activity (PubChem AID 411) identified that ~3% of the MLSMR library (then at ~72K) inhibited FLuc. […] Since the MLSMR had grown to ~350K compounds, and since it was expected that a significant percentage of compounds found active in the miR-21 FLuc assay would be FLuc inhibitors, the library was screened for activity against FLuc using a biochemical assay of purified FLuc and KM concentrations of FLuc substrates (D-luciferin and ATP).\nNCGC Assay Protocol Summary: Reagents: 50mM Tris acetate, pH 7.5; 10mM Mg acetate; 10uM D-luciferin (Sigma #L9504); 10uM ATP; 0.01% Tween-20; 0.05% BSA; 10nM P. pyralis luciferase (Sigma #L9506) Control compounds used were two known firefly luciferase inhibitors (compounds (2) and (5) in Auld et al., 2010), and DMSO. […]", "values": [
      {"smiles": "CC1=NN(Cc2ccccc2)C(=O)/C1=C/c1ccc(N(C)C)cc1", "Potency": "6.75 µM (active)"},
      {"smiles": "Nc1ccc(-c2nnc(-c3ccc(-c4ccccc4)cc3)o2)cc1", "Potency": "2.69 µM (active)"},
      {"smiles": "O=C(Nc1ccccc1F)c1cc(S(=O)(=O)N2CCCCC2)cs1", "activity change, negative = inhibition": "6.84% [at 2.3 µM]"},
      {"smiles": "COc1ccc(OC)c(S(=O)(=O)Nc2ccccc2F)c1", "activity change, negative = inhibition": "0.251%"},
      {"smiles": "CCN(CC)c1cc(NC2CCCCC2)c2c3c(onc13)-c1ccccc1C2=O", "activity change, negative = inhibition": "-3.88%"},
      {"smiles": "Cc1cc(C)cc(OCC(=O)NNC(=O)c2cc3ccccc3oc2=O)c1", "activity change, negative = inhibition": "-3.62%"},
      {"smiles": "Cc1cccc(-c2oc3ccc(-c4ccc5c(c4)OCO5)cc3c2C#Cc2cncn2C)c1", "activity change, negative = inhibition": "-28%"},
      {"smiles": "Cc1cc2n(n1)C(c1cc(C(C)(C)C)c(O)cc1O)Nc1ccccc1-2", "note": "(centres undefined)", "activity change, negative = inhibition": "-15.3%"},
      {"smiles": "Cc1ccc(NC(=O)c2cccnc2C(=O)Nc2ccc(C)cc2)cc1", "activity change, negative = inhibition": "-13.1%"},
      {"smiles": "Cc1ccc2nc(Nc3ccccc3O)nc(-c3ccccc3)c2c1", "activity change, negative = inhibition": "5.48%"},
      {"smiles": "CC1=CC(C)(C)N(C(=O)CSc2nnc(-c3ccccc3)o2)c2ccc(C)cc21", "activity change, negative = inhibition": "0.191%"},
      {"smiles": "O=C(CCCCCNC(=O)c1ccccc1)N/N=C/c1ccccc1", "activity change, negative = inhibition": "0.301%"},
      {"smiles": "NC(=O)c1cc2ccccc2o/c1=N/NC(=O)c1cccc(F)c1", "activity change, negative = inhibition": "-6.69%"},
      {"smiles": "CN(C)S(=O)(=O)N1CCC(Oc2cccc(C(=O)NCCCC3CCCC3)c2)CC1", "Potency": "16.9 µM (active)"},
      {"smiles": "O=C(c1c(Cl)nc2sccn12)N1CCCc2ccccc21", "activity change, negative = inhibition": "-3%"},
      {"smiles": "CC1CCCC(NC(=O)c2cc(-c3ccncc3)nc3ccccc23)C1C", "note": "(centres undefined)", "activity change, negative = inhibition": "0.447%"},
      {"smiles": "Cc1cccc(NC(=O)c2cccc(S(=O)(=O)N3CCCC3)c2)n1", "activity change, negative = inhibition": "-5.53%"},
      {"smiles": "COc1cc(C(=O)N2CCN(C(=O)COc3cccc(C)c3)CC2)cc(OC)c1OC", "activity change, negative = inhibition": "3.42%"},
      {"smiles": "CC(C)(C)c1csc(NC2=NS(=O)(=O)c3ccccc32)n1", "Potency": "1.51 µM (active)"},
      {"smiles": "Cc1ccccc1NC(=O)Cn1c(=O)n(CCCCC(=O)NCc2ccccc2Cl)c(=O)c2ccccc21", "activity change, negative = inhibition": "-4.82%"},
      {"smiles": "N#Cc1ccc(C2N=C(c3ccccc3)NO2)cc1", "note": "(centres undefined)", "Potency": "10.7 µM (active)"},
      {"smiles": "CC(=O)NC12CC3CC(C1)CC(C(=O)N1CCN(S(=O)(=O)c4cccs4)CC1)(C3)C2", "activity change, negative = inhibition": "6.36%"},
      {"smiles": "CCOC(=O)NC(=O)/C(C#N)=C\\c1ccccc1", "activity change, negative = inhibition": "-8.09%"},
      {"smiles": "Cn1c(SCC(=O)c2ccccc2)ncc(C(=O)Nc2ccc(F)cc2)c1=O", "activity change, negative = inhibition": "-4.55%"},
      {"smiles": "COCCn1c(C)cc(C(=O)CSc2ncnc3sc4c(c23)CCC4)c1C", "activity change, negative = inhibition": "8.69% [at 2.3 µM]"},
      {"smiles": "c1ccc(-c2nnc(SCc3nc4ccccc4[nH]3)o2)cc1", "activity change, negative = inhibition": "1.85%"},
      {"smiles": "COc1ccccc1N=C(C)C1=C(O)COC1=O", "activity change, negative = inhibition": "2.19%"},
      {"smiles": "CC(NCCc1ccc(S(N)(=O)=O)cc1)C(=O)NCc1ccccc1", "note": "(centres undefined)", "activity change, negative = inhibition": "2%"},
      {"smiles": "Cc1ccc(C(=O)NC2CCN(C(=O)Nc3ccc(F)cc3)CC2)cc1", "activity change, negative = inhibition": "-1.62%"},
      {"smiles": "CCC(C)(C)NC(=O)CN(Cc1cccs1)C(=O)CNS(=O)(=O)c1ccc(F)cc1", "activity change, negative = inhibition": "0.549%"},
      {"smiles": "COc1cccc(NC(=O)N2CCN(C(=O)c3nsc4ccccc34)CC2)c1", "activity change, negative = inhibition": "5.08%"},
      {"smiles": "CC(C)CCN(C(=O)Nc1ccc(Cl)c(Cl)c1)C(C)c1cccs1", "note": "(centres undefined)", "activity change, negative = inhibition": "2.6%"},
      {"smiles": "O=C(C1CCN(CC2CCCCC2)CC1)N1CCCC1", "activity change, negative = inhibition": "6.5%"},
      {"smiles": "O=C(OCc1ccccc1F)c1ccc2c(c1)OCCO2", "Potency": "6.01 µM (active)"},
      {"smiles": "CN(Cc1ccccc1)C(=O)c1cn(C)c2ccc(S(=O)(=O)N3CCCCC3)cc2c1=O", "activity change, negative = inhibition": "-4.69%"},
      {"smiles": "CCOC(=O)c1cnc2c(C)cc(Cl)cc2c1NCCc1ccc(OC)c(OC)c1", "activity change, negative = inhibition": "-8.82%"},
      {"smiles": "O=C(Nc1n[nH]c(C(F)(F)F)n1)c1cccs1", "activity change, negative = inhibition": "2.94%"},
      {"smiles": "Cc1c(/C=N\\NC(=O)c2cc3ccccc3o2)c2ccccc2n1C", "Potency": "9.53 µM (active)"},
      {"smiles": "COc1ccc(-c2cc(C(=O)Nc3sc4c(c3C(N)=O)CCCC4)no2)cc1", "activity change, negative = inhibition": "-17.3%"},
      {"smiles": "COc1ccccc1CCNC(=O)C1CCN(C(=O)/C=C/c2ccccc2)CC1", "Potency": "21.3 µM (active)"},
      {"smiles": "Cc1cc(N(C)C)cc(C)[n+]1[O-]", "activity change, negative = inhibition": "1.72%"},
      {"smiles": "Nc1ccc(C(=O)N2CCN(S(=O)(=O)c3ccc(Cl)cc3)CC2)cc1[N+](=O)[O-]", "activity change, negative = inhibition": "-0.246%"},
      {"smiles": "Cc1cccc(Nc2nc(-c3ccccc3)cs2)n1", "Potency": "3.79 µM (active)"},
      {"smiles": "CC(C)(C)NC(=O)CSc1nc(-c2ccc(F)cc2)cc(C(F)(F)F)n1", "activity change, negative = inhibition": "2.93%"},
      {"smiles": "O=C(O)c1ccc(Cn2c(SCc3ccc(F)cc3)nc3ccncc32)cc1", "Potency": "16.9 µM (active)"},
      {"smiles": "COc1ccc(-c2[nH]ncc2/C=N/NC(=O)c2cc(Br)ccc2O)c(OC)c1", "activity change, negative = inhibition": "-10.2%"},
      {"smiles": "CN(C(=O)c1ccc2c(c1)N(Cc1cccc(Cl)c1)C(=O)c1ccccc1S2=O)C1CCCCC1", "note": "(centres undefined)", "activity change, negative = inhibition": "-10.7%"},
      {"smiles": "CCOC(=O)c1ccc(NC(=O)c2nc(SCc3ccc(F)cc3)ncc2Cl)cc1", "activity change, negative = inhibition": "-7.43%"},
      {"smiles": "COc1ccc2cc(CCl)c(Cl)nc2c1", "activity change, negative = inhibition": "-20.6%"}
    ]}
  ]
}
